Source: PubChem (National Center for Advancing Translational Sciences (NCATS))
Shown are actives, neighbours in structure and some others; about 12% of the full set was active somewhere.
BAZ2B block: BAZ2B (human) inhibition; AlphaScreen BAZ2B-H3K14Ac peptide displacement; Potency, µM (top dose mostly 114 µM), without a hit: at the top dose activity change, negative = inhibition, usual class: inhibitors; 360,000 compounds, 4.4% hits; AID 504333; also: % is scaled to controls: 0 for no effect and ±100 for the full control effect; nearly all actives have a fitted effect of over 60% in size
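BAZ2B (50 nM) with biotin-H3(5-23)K14Ac peptide (50 nM) in PBS pH 7.4, 0.01% Tween-20, preformed 30 min, then compound 30 min at room temperature; top concentration 110uM. AlphaScreen streptavidin donor/nickel chelate acceptor beads (10 ug/mL final), 20 min dark, signal read.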
HP1b binding inh: inhibitors of HP1-beta chromodomain binding to methylated histone tails; AlphaScreen HP1-beta / biotin-H3K9me3 peptide binding; AID 540317; Potency, µM (top dose mostly 114 µM), without a hit: top-dose activity change, negative = inhibition, actives largely listed as inhibitors; 390,000 compounds, 0.56% hits; also: nearly all actives have a fitted effect of over 70% in size
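HP1-beta protein (50 nM final) preincubated 30 min at room temperature with biotinylated H3(1-18)K9me3 peptide (50 nM) in PBS pH 7.4, 0.01% Tween-20, then compound added for 30 min. AlphaScreen streptavidin donor/nickel chelate acceptor beads (10 ug/mL final), 30 min dark, luminescence read.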
JMJD2A Tudor: JMJD2A Tudor domain (human) inhibition; AID 504339; Potency, µM (highest dose often 114 µM), for the others: at the top dose activity change, negative = inhibition, usual class: inhibitors; 390,000 compounds, 4.4% hits; AlphaScreen JMJD2A-Tudor / H3K4me3 peptide binding; O75164; also: % is scaled to controls: 0 for no effect and ±100 for the full control effect; nearly all actives have a fitted effect of over 50% in size
Target sequence (O75164 whole entry, looked up, the tested form may be a part): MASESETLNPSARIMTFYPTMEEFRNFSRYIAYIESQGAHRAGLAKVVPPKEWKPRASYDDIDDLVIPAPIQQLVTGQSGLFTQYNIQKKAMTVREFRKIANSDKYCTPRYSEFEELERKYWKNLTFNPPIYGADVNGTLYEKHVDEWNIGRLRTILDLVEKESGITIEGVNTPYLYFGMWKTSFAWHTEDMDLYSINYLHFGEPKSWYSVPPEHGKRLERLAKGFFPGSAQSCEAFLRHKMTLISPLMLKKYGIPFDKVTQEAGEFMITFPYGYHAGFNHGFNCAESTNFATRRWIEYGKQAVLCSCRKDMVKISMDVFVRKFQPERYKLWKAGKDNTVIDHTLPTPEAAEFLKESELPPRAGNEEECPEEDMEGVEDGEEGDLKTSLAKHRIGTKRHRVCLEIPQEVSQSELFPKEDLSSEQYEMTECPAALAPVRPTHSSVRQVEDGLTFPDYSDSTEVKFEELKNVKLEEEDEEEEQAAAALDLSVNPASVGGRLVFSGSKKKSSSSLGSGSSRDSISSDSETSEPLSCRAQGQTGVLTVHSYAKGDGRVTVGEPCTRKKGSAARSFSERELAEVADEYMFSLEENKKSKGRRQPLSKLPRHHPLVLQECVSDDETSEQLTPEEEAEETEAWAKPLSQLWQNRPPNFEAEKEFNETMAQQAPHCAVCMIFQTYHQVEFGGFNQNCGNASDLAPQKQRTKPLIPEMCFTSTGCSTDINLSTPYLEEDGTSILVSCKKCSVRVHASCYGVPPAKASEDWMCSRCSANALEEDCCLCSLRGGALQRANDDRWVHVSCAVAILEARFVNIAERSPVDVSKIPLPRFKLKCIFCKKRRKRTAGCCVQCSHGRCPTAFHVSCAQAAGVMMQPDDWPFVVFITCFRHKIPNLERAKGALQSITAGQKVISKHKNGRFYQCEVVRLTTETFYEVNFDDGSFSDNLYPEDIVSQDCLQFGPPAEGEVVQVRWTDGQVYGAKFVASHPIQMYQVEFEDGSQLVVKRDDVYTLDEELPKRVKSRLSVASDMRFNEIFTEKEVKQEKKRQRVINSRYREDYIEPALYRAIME
Sfp PPTase inh: Sfp phosphopantetheinyl transferase inhibition | Q9F4F7 | Biochemical Sfp PPTase activity, qHTS | Potency, µM, for the others: largest response in the series, negative = inhibition, hits mostly inhibitors | 310,000 compounds, 3.5% hits | AID 1490;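 also: the enzyme is Sfp with the accession as filed and its product quenches rhodamine fluorescence; 0% = enzyme reaction without inhibitor and -100% = no enzyme wells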
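Step 1, compound plus 15 nM Sfp-PPTase, 15 min, room temperature. Step 2, add rhodamine-CoA (5 uM) and BHQ-2-YbbR (12.5 uM). Step 3, read 525/598 nm fluorescence at 0 and 30 min.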
PLK1 PBD block: PLK1 (human) polo-box domain binding inhibition. P53350. Plk1 PBD binding of FITC phosphopeptide, fluorescence polarization. Potency, µM, for the others: max response, negative = inhibition, usual class: inhibitors. 360,000 compounds, 2.8% hits. AID 720504; also: series mostly up to about 57 µM; % is scaled to controls: 0 for no effect and ±100 for the full control effect; nearly all actives have a fitted effect of over 65% in size
G9a block: inhibitors of human histone lysine methyltransferase G9a; Q96KQ7; G9a H3K9 monomethylation, AlphaScreen, 2 h; Potency, µM (doses to about 102 µM), inactives show at the highest dose activity, negative = inhibition, most hits filed as inhibitors; 350,000 compounds, 8.8% hits; AID 504332; also: % is scaled to controls: 0 for no effect and ±100 for the full control effect; nearly all actives have a fitted effect of over 75% in size
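Methyltransferase reactions run at room temperature for 2 h (20 nM enzyme, 500 nM biotin-H3K9 peptide, 20 uM SAM) after a 15 min compound preincubation; product detected by AlphaScreen beads and anti-H3K9me1 antibody.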
The depositor's hits bear a star; ! = not active in a repeat; [ ] = another dose, or the depositor's remark. Calls follow the shape of the dose curve; as a rule, active = well fitted curve in the direction sought with a large enough effect; inconclusive = small, poorly fitted or top-dose-only effect, or another doubt; inactive = no such curve, though single readings can be large; an effect the other way counts as inactive or inconclusive. Potency is read from the fitted curve at half-maximal effect.

CCOC(=O)CCN1C(=O)[C@H]2[C@H]3[C@H](O)[C@H](O)C/C(=N/NC(=O)OCc4ccccc4)[C@H]3CC[C@@H]2C1=O was read as Sfp PPTase inh 13.7%.
Screening CC(C(=O)O)n1c2ccccc2c2cn[nH]c(=O)c21 (stereo not given) returned BAZ2B block -5.4%, HP1b binding inh 86.7%, JMJD2A Tudor -4.0%, Sfp PPTase inh -0.7%, PLK1 PBD block -18.5% and G9a block 27.9%[0.501 µM].
`C=CCNCCOc1ccccc1-c1ccccc1` gave BAZ2B block 6.4%, HP1b binding inh 45.7%, JMJD2A Tudor -6.1%, Sfp PPTase inh 5.8%, PLK1 PBD block -1.9% and G9a block -1.0%[59 µM].
Screening CC(=O)c1ccc(S(=O)(=O)N2CCNCC2)cc1 returned BAZ2B block -0.2%, HP1b binding inh 21.2%, JMJD2A Tudor -25.0%[11.4 µM], Sfp PPTase inh -4.3% and PLK1 PBD block 15µM*.
For S=C(NCc1ccccc1)NCc1cccc(CNC(=S)NCc2ccccc2)c1 the results were BAZ2B block -35.8%, HP1b binding inh -38.4%, JMJD2A Tudor inconclusive, Sfp PPTase inh 36.0%, PLK1 PBD block 26.7µM* and G9a block 13.2%[59 µM].
CC1CC(c2ccccc2)n2nc(NC(=O)CCc3ccccc3)nc2N1 (stereo not given) was read as BAZ2B block 50.1µM*, HP1b binding inh 53.9%, JMJD2A Tudor 79.4µM*, Sfp PPTase inh 12.1%, PLK1 PBD block -14.8% and G9a block 0.7%[59 µM].
O=S(=O)(c1ccc(Br)cc1)N1CCN(Cc2ccco2)CC1 was read as BAZ2B block 5.1%, HP1b binding inh -13.8%, JMJD2A Tudor -28.7%, Sfp PPTase inh 5.4% and PLK1 PBD block -9.0%.
`Cc1cc2cc(CNC(=O)CCC(=O)O)ccc2n1C` gave BAZ2B block inconclusive, HP1b binding inh 27.2%, JMJD2A Tudor -10.3%, Sfp PPTase inh -18.4%, PLK1 PBD block 4.1% and G9a block 17.8µM*.
CC1=NC(C(F)(F)F)(C(F)(F)F)C2=C(CC(C)(C)CC2=O)N1Cc1ccco1 was read as BAZ2B block 5.7%, HP1b binding inh 19.5%, JMJD2A Tudor -3.7%, Sfp PPTase inh 10.8%, PLK1 PBD block -2.8% and G9a block -14.4%.
Screening COc1ccc(-n2c(C(C)n3nc(C)c([N+](=O)[O-])c3C)n[nH]c2=S)cc1 (stereo not given) returned BAZ2B block -5.2%, HP1b binding inh 39.9%, JMJD2A Tudor 12.6µM*, Sfp PPTase inh 0.0%, PLK1 PBD block -5.5% and G9a block 6.31µM*.
Screening O=C(O)COc1ccccc1/C=C1\SC(=Nc2ccc(F)cc2)N(c2ccc(F)cc2)C1=O returned BAZ2B block 79.4µM*, HP1b binding inh 32.5%, JMJD2A Tudor -31.0%, Sfp PPTase inh inconclusive, PLK1 PBD block inconclusive and G9a block inconclusive.
Screening Cc1ccccc1C(=O)Nc1ccc2oc(-c3ccc(Cl)c(Cl)c3)nc2c1 returned BAZ2B block -2.1%, HP1b binding inh 27.8%, JMJD2A Tudor -11.4% and G9a block 2.5%[59 µM].
CSCC[C@@H]1NC(=O)C/C=C\[C@@H](C)COC(=O)[C@@H](C)COC1=O was read as Sfp PPTase inh 18.3%.
For COc1ccccc1N1CCN(C(=O)c2ccc3nc(-c4ccco4)c(-c4ccco4)nc3c2)CC1 the results were BAZ2B block inconclusive, HP1b binding inh -29.2%, JMJD2A Tudor inconclusive, Sfp PPTase inh -7.2%, PLK1 PBD block -3.2% and G9a block 10µM*.
Screening C=CCCC1CN(CCCC)S(=O)(=O)c2c(F)cccc2O1 (stereo not given) returned HP1b binding inh 31.6%, JMJD2A Tudor -31.7% and PLK1 PBD block 21.2µM*.
`CC(C)[C@@H]1CC2=C(C(=O)OC(C)(C)O2)[C@H](CCc2ccccc2)O1` gave PLK1 PBD block -5.2%.
CN(C)CCCN(C(=O)c1ccco1)c1nc2cc3c(cc2s1)OCO3 was read as BAZ2B block -17.9%, HP1b binding inh 27.8%, JMJD2A Tudor -23.0%, Sfp PPTase inh -1.4%, PLK1 PBD block -6.0% and G9a block -47.4%.
`COc1ccc(/C=C2\Oc3cc(OCC(=O)N4CC(O)C[C@H]4C(=O)O)ccc3C2=O)cc1OC` (stereo not given in full) gave BAZ2B block -7.9%, HP1b binding inh 30.5%, JMJD2A Tudor -17.0%, Sfp PPTase inh 3.6% and PLK1 PBD block 1.3%.
O=C(NCc1ccc(F)cc1)C(c1cccnc1)N(C(=O)c1csnn1)c1ccccc1 (stereo not given) was read as BAZ2B block 3.0%, HP1b binding inh 5.1%, JMJD2A Tudor 0.0%, Sfp PPTase inh 12.5%, PLK1 PBD block 0.0% and G9a block 4.6%.
CCOc1ccc(N(Cc2ccccc2)C(=O)c2nc(SC)ncc2Cl)cc1 was read as BAZ2B block 7.0%, HP1b binding inh 38.5%, JMJD2A Tudor -1.4% and G9a block 2.0%[59 µM].
`Cc1cc(C)c2c(CN3CCCC3)cc(=O)oc2c1` gave PLK1 PBD block -16.0%.
Screening COc1ccc(-n2nc(C(=O)NCC(=O)NCCC3=CCCCC3)c3ccccc3c2=O)cc1OC returned BAZ2B block 2.7%, HP1b binding inh -7.8%, JMJD2A Tudor -12.9%, Sfp PPTase inh 5.7%, PLK1 PBD block -2.9% and G9a block 50.1µM*.
COc1ccccc1N=C1NC(=O)/C(=C/c2ccc(N(C)C)cc2)S1 was read as BAZ2B block 44.7µM*, HP1b binding inh -21.4%, JMJD2A Tudor inconclusive, Sfp PPTase inh -15.5% and PLK1 PBD block 20.0%.
`CCCCCn1cc2c(c1-c1ccc(Cl)cc1)c(=O)n(C)c(=O)n2C` gave BAZ2B block -13.1%, HP1b binding inh -9.5%, JMJD2A Tudor -20.8% and G9a block -37.4%[59 µM].
Screening O=C(O)CCCNc1n[nH]c(=O)[nH]c1=O returned BAZ2B block inconclusive, HP1b binding inh 34.8%, JMJD2A Tudor -10.5%, Sfp PPTase inh -11.3%, PLK1 PBD block -2.9% and G9a block 14.1µM*.
CSc1ccc(C(=S)N2CCN(CCO)CC2)cc1 was read as BAZ2B block 4.9%, HP1b binding inh -15.6%, JMJD2A Tudor -8.4%, Sfp PPTase inh 8.91µM*, PLK1 PBD block 26.7µM* and G9a block 10µM*.
Screening O=C(O)COc1ccccc1/C=N/NC(=O)CSc1nc2ccccc2n1Cc1ccccc1Cl returned BAZ2B block 70.8µM*, HP1b binding inh 0.6%, JMJD2A Tudor inconclusive, Sfp PPTase inh -7.7%, PLK1 PBD block 59.7µM* and G9a block inconclusive.
Nc1cc(=O)[nH]c(SCC(=O)Nc2cccc([N+](=O)[O-])c2)n1 was read as BAZ2B block -8.1%, HP1b binding inh 60.5%, JMJD2A Tudor -10.8%, Sfp PPTase inh 5.6%, PLK1 PBD block -16.5% and G9a block 28.1%[12.7 µM].
